What all share (assay): NCI-60 one-dose screen, 48 h (100 = growth as untreated, 0 = no growth, -100 = all killed)
Holding throughout (conditions): 10 µM unless noted

For assay [1], the system named is HCT-15 colon.
Assay [2] has as its system HT29 colon.
The subject of assay [3] is SNB-75 CNS.
In assay [4] the test system is SNB-19 CNS.
The test system of assay [5] is U251 CNS.
Assay [6] deals with PC-3 prostate.
The test system of assay [7] is SK-MEL-5 melanoma.
In assay [8] the test system is UACC-62 melanoma.
The test system of assay [9] is LOX IMVI melanoma.
For assay [10], the system named is SK-MEL-28 melanoma.

About 83,000 compounds went through this panel and 20% of them were active in at least one assay; those are over-represented in the sample as a whole.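 Percent growth is the endpoint: 0 to 100 indicates growth inhibition (40 means 60% inhibition), 0 means no net growth, and negative values indicate cell death.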 Unmarked numbers belong to inactive results. The source made the active and inactive calls. How the source made its calls: active means growth percent below 10; inactive means the rest.

Consider `COc1ccc2nc(-c3ccc(Cl)cc3)cc(-c3nnc(SCC(=O)Nc4ccc(/C(C)=N\O)cc4)o3)c2c1`, for which the growth was 23.6% in [1]; 24.5% in assay [2]; 39.9% in assay [3]; -18.2% (active) in assay [4]; -15.2% (active) in [5]; 13.7% in assay [6]. Further, the growth was 71.5% in assay [7], 45.2% in assay [8], 25.3% in assay [9] and 72.6% in [10].

As to `CCOC(=O)c1sc(/N=C2\NC(=O)/C(=C/c3ccc(N4CCN(C)CC4)cc3)S2)nc1C`, the growth is 95.9% in assay [1]; 86.9% in assay [2]; 101% in assay [3]; 104% in assay [4]; 106% in assay [5]; 102% in [6]. The growth in assay [7] was 98%; in [8], 113%; in assay [9], 65.7%; in assay [10], 113%.

`c1ccc(Sc2ncccn2)nc1`: the growth in [1] was 102%; in [2], 101%; in assay [3], 72.5%; in [4], 89.9%; in assay [5], 104%; in [6] it was 97.9%. Moreover, the growth in [7] is 102%; in [8], 93.6%; in [9], 92.6%; in [10], 109%.

In the case of `COc1ccc(Nc2cc(NC(=O)CNc3cc(OC)c(Cl)c(OC)c3Cl)ncn2)cc1`, the growth in [1] was 73.5%; in [2], 80.9%; in assay [3], 81.3%; in assay [4], 96.8%; in assay [5] it was 88.5%; in assay [6] it was 57.9%. The growth in assay [7] was 85.1%; in [8], 62.8%; in assay [9], 57.2%; in assay [10], 84.7%.

`CCCCn1c2cc(OCc3cn(-c4ccc(Cl)cc4)nn3)ccc2c2ccnc(C)c21`: the growth in [1] is 17.7%; in [2], 6.28% (active); in assay [3] it was 32.8%; in [4] it was 56.8%; in assay [5] it was 21.8%; in [6], 44.7%. In addition, the growth in assay [7] was 38.9%; in assay [8], 33%; in assay [9] it was 20.1%; in assay [10] it was 67.9%.

For `CCN1CCN(Cc2ccc(NC(=O)c3cccc(C#Cc4cccc5[nH]nc(N)c45)c3)cc2C(F)(F)F)CC1`, the growth in assay [1] is -70.7% (active); in assay [2], -83% (active); in [3] it was -60.8% (active); in [4], -83.6% (active); in assay [5], -95.6% (active); in assay [6], -80.3% (active). For the same molecule, the growth in assay [7] was -97.2% (active); in [8], -77.1% (active); in assay [9] it was -100% (active); in [10], -82.9% (active).

Take `CC(=O)Oc1ccc(O)cc1`: the growth in assay [1] is 104%; in assay [2] it was 87.3%; in assay [3], 91.1%; in assay [4], 96.2%; in [5] it was 101%; in assay [6], 87.1%. Further, the growth in assay [7] was 96.7%; in [8], 86.6%; in assay [9], 94.4%; in assay [10], 104%.

With `COc1cc(/C=C/CO)cc(OC)c1O[C@@H]1O[C@H](CO)[C@@H](O)[C@H](O)[C@H]1O`, the growth in assay [1] is 101%; in [2], 100%; in [3] it was 94.9%; in assay [4] it was 97.2%; in assay [5], 96.1%; in assay [6], 95.1%. The growth in assay [7] was 98.9%; in assay [8], 100%; in [9], 96.1%; in [10], 105%.

With `[2H]c1cc2c(c([2H])c1F)/C(=C/c1[nH]c(C)c(C(=O)NCCN(CC)CC)c1C)C(=O)N2`, the growth in assay [1] was 29.9%; in assay [2], 19%; in assay [3] it was 50.4%; in assay [4], 85.4%; in assay [5], 66.5%; in assay [6] it was 28.3%. For the same molecule, the growth in assay [7] was 51%; in assay [8], 67%; in assay [9], 26.5%; in assay [10], 64.7%.

Take `COc1cc2cc(c1Cl)N(C)C(=O)C[C@H](OC(=O)[C@H](C)N(C)C(=O)CCS)C[C@]1(C)O[C@H]1[C@H](C)[C@@H]1C[C@@](O)(NC(=O)O1)[C@H](OC)/C=C/C=C(\C)C2`: the growth in assay [1] is 11.2%; in assay [2], 0.342% (active); in [3], 21%; in [4], 34%; in [5], 10.2%; in assay [6] it was 22%. Moreover, the growth in [7] was -33.1% (active); in [8], 36.8%; in assay [9], 13.6%; in assay [10], 57.2%.

For the molecule `CCCCC1=c2c([nH]c3ccc(OC)cc23)=NC2C=CC=NC12` (stereo not given), the growth in [1] was 84.2%; in assay [2], 77.8%; in [3], 92.9%; in [4], 104%; in [5], 103%; in assay [6] it was 86.1%. In addition, the growth in [7] was 84.3%; in assay [8], 94.5%; in assay [9], 91.4%; in assay [10] it was 112%.

As to `O=c1[nH]c(-c2cccc(F)c2)cc2cc(F)ccc12`, the growth was 16.7% in [1]; 6.64% (active) in [2]; 12.1% in assay [3]; 26.6% in assay [4]; 21.6% in assay [5]; 16.3% in assay [6]. The growth was 42.2% in [7], 36.4% in assay [8], 43.3% in assay [9] and 61.7% in assay [10].

Take `O=C1Nc2ccc(Cl)cc2/C1=N/c1nc(-c2ccc(F)cc2)cs1`: the growth is 43.9% in assay [1]; 22.6% in assay [2]; 58.6% in assay [3]; 34.1% in [4]; 25.4% in assay [5]; 17.4% in assay [6]. Further, the growth in [7] is 41.7%; in [8] it was 7.64% (active); in assay [9], 19.5%; in assay [10], 42.6%.

Turning to `COc1cc(NCC(=O)Nc2cc(Nc3cccc(C(F)(F)F)c3)ncn2)c(Cl)c(OC)c1Cl`, the growth in [1] is 94%; in [2], 81.7%; in [3], 83.4%; in [4], 99.9%; in assay [5] it was 92.5%; in [6], 82.2%. In addition, the growth in assay [7] is 95.2%; in assay [8], 75.5%; in assay [9] it was 93.2%; in assay [10] it was 105%.

Consider `CCC1S/C(=N\N=C(/C)c2ccc[nH]2)N(c2ccccc2)C1=O` (stereo not given), for which the growth in [1] is 96.1%; in assay [2], 87.4%; in assay [3], 105%; in assay [4] it was 106%; in assay [5] it was 108%; in [6], 94.2%. Further, the growth was 79% in assay [7], 101% in [8], 110% in assay [9] and 110% in [10].

For the molecule `CC1CCCN(CCCCCOc2ccc3oc4ccccc4c(=O)c3c2)C1` (stereo not given), the growth in assay [1] was 26.4%; in assay [2] it was 8.93% (active); in [3] it was 75.8%; in assay [4] it was 83.6%; in assay [5], 62.7%; in assay [6], 73.7%. In addition, the growth in [7] is -59.2% (active); in assay [8], -26.5% (active); in [9], 33.2%; in assay [10] it was 45%.

For the molecule `C=C(C)[C@@H]1CCC=C2CC[C@]3(C)[C@H](CC[C@@H]4[C@@]5(C)CCCNC(C)(C)[C@@H]5CC[C@]43C)[C@H]21`, the growth in assay [1] was -17.7% (active); in assay [2], 3.02% (active); in [3], 100%; in assay [4] it was 15.3%; in assay [5], -73% (active); in assay [6], 38.2%. Further, the growth is 81.9% in [7], 87.7% in assay [8], -43.4% (active) in assay [9] and 96.7% in assay [10].

As to `COc1ccc2[nH]c(=O)c(/C=C/C(=O)/C=C/c3ccc(O)c(OC)c3)cc2c1`, the growth was 2.08% (active) in assay [1]; -38.7% (active) in assay [2]; 59.8% in assay [3]; 36.3% in [4]; -13% (active) in assay [5]; 9.53% (active) in assay [6]. In addition, the growth in assay [7] was 9.36% (active); in assay [8], 10.8%; in assay [9], -36% (active); in assay [10], 16.8%.

Take `COc1cc2nc3c(=O)n(-c4ccc(C#N)cc4)cnn3c(=O)c2cc1OC`: the growth was 100% in [1]; 100% in assay [2]; 73.9% in assay [3]; 97.7% in assay [4]; 102% in assay [5]; 98.3% in assay [6]. In addition, the growth in assay [7] is 96.1%; in [8] it was 95.1%; in assay [9], 95.4%; in assay [10], 99.8%.

`C#CCN(CCCOc1ccc(Cl)cc1Cl)CCCSC(=O)CCCCCN1/C(=C\C=C2/CCCC(/C=C/C3=[N+](CCCCCC(=O)[O-])c4ccccc4C3(C)C)=C2Cl)C(C)(C)c2ccccc21`: the growth in assay [1] is 87.2%; in assay [2], -26.7% (active); in assay [3], 42.4%; in assay [4], 14.7%; in [5] it was -63.8% (active); in [6] it was 20.9%. The growth in assay [7] is -25.7% (active); in assay [8], -25.8% (active); in [9], -29.8% (active); in assay [10], -9.83% (active).

For the molecule `S=c1ssnc1-c1cc2ccccc2o1`, the growth was 71.1% in assay [1]; 56.6% in [2]; 80.8% in [3]; 82% in assay [4]; 91.5% in assay [5]; 14.9% in assay [6]. Also, the growth in assay [7] was 68.7%; in [8], 86.6%; in assay [9], 60.5%; in assay [10], 93.2%.

Regarding `CCCCCCN1C(=O)CN=C1Nc1ccc2cc3ccc(NC4=NCC(=O)N4CCCCCC)cc3nc2c1`, the growth in assay [1] is 49%; in assay [2] it was 15.5%; in [3], 61.7%; in [4] it was 48.4%; in assay [5], 22.1%; in assay [6], 51%. For the same molecule, the growth in [7] was 82.6%; in assay [8], 82.6%; in assay [9], -41.8% (active); in assay [10], 85.9%.

In the case of `COc1ccc2c(c1)C1(C(=O)N2)C(C#N)=C(c2ccccc2)Nc2c1c(-c1ccccc1)nn2-c1ccccc1` (stereo not given), the growth in assay [1] is 85%; in assay [2] it was 43%; in assay [3], 33.8%; in assay [4], 59.7%; in [5] it was 9.08% (active); in assay [6] it was 7.28% (active). The growth is 58.6% in assay [7], 85.1% in assay [8], 52.7% in [9] and 42.9% in assay [10].

With `COC(=O)[C@]1(C)CCC[C@]2(C)[C@H]3C[C@H]4C(C(C)C)=C[C@]3(CC[C@H]21)[C@@H]1C(=O)N(CCC#N)C(=O)[C@@H]14`, the growth in assay [1] is 83.2%; in assay [2] it was 70.5%; in assay [3] it was 93%; in [4], 102%; in assay [5], 87.8%; in assay [6], 31.2%. Further, the growth was 71.6% in assay [7], 62.9% in assay [8], 98.1% in assay [9] and 108% in assay [10].

Source of the values: PubChem BioAssay (NCI).
